Measured values as given in PubChem BioAssay AID624116 (National Center for Advancing Translational Sciences (NCATS), 2012).
Inconclusive results are not listed. Where a call stands in place of a potency, no number is given. Active and inactive are the calls of the source. The call rests on the fitted dose curve; in most records, active means well fitted activation curve with a large enough effect; inconclusive means small, poorly fitted or top-dose-only effect; inactive means no such curve, though single readings can be large or run the other way.

test: qHTS Assay for Rab9 Promoter Activators: Hit Validation Using Renilla Luciferase Read-Out for Rab9; conditions: Huh7 Rab9 promoter Renilla luciferase reporter, 24 h; series mostly up to 76.9 µM
How it was run: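 Huh7 cells stably carrying promoter-luciferase reporter, exposed to compound for 24 h at 37 deg C. Luminescence read 10 min after adding luciferase detection reagent at room temperature.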
Potency means the concentration at half of the fitted maximal effect.

Row | Structure (SMILES) | Potency
1 | O=C(NNC(=O)C1COc2ccccc2O1)c1ccccc1O (configuration not stated) | inactive
2 | N#C/C(=C\c1ccc[nH]1)C(=O)Nc1ccccc1Cl | 23.2 µM (active)
3 | C=CCc1ccc(OCCOCCNCCOC)c(OC)c1 | inactive
4 | Cc1ccc(C2C3=C(CC(C)(C)CC3=O)N(CCN3CCOCC3)C3=C2C(=O)CC(C)(C)C3)cc1 | 20.7 µM (active)
5 | CC1CCCN(C(=S)Nc2ccc(Nc3ccccc3)cc2)C1 (configuration not stated) | inactive
6 | COc1ccccc1C(=O)Nc1nnc(SCC(=O)NC2CCCC2)s1 | inactive
7 | COCc1cc(C)nc(N/N=C/c2ccc(-c3ccc(Cl)cc3[N+](=O)[O-])o2)c1C#N | inactive
8 | O=C(COc1ccccc1F)Nc1ccc(-c2nc3ccccc3s2)cc1 | inactive
9 | COC(=O)c1sccc1NC(=S)OC | inactive
10 | CCCCn1c(Nc2ccc(OC)cc2)nc2ccccc21 | inactive
11 | Brc1ccccc1-c1nnc(CSc2nnc3sc4ccccc4n23)o1 | inactive
12 | Cc1ccc(C(=O)c2cncc(Br)c2)cc1 | inactive
13 | O=C(/C=C/c1ccco1)NCC1OCCc2ccccc21 (configuration not stated) | inactive
14 | CC(=O)c1cccc(NC(=O)N2CCOCC2)c1 | inactive
15 | O=C(CCCOc1ccc(Cl)cc1)N1CCCCC1 | inactive
16 | O=C(CSc1nnc(-c2ccc([N+](=O)[O-])cc2)o1)Nc1ccccn1 | inactive
17 | CCC1CCCCN1CCCNC(=O)c1ccc2nc(N3CCCCC3)sc2c1 (configuration not stated) | inactive
18 | N#C/C(=N\Nc1ccc(Cl)cc1)C(=N)N1CCCCC1 | inactive
19 | COc1ccc([N+](=O)[O-])cc1COc1ccc2c(-c3ccccc3)cc(=O)oc2c1 | 3.28 µM (active)

Row | Structure (SMILES) | Potency
20 | CCOc1cc(C(=O)N=c2sccn2C)ccc1OC(F)F | inactive
21 | NC(=O)C(=O)NN=C1C2CC3CC(C2)CC1C3 | inactive
22 | CN(C)/C=N/c1c(C#N)cnn1-c1nc2ccccc2s1 | inactive
23 | O=C(Nc1nc2ccc(F)cc2s1)c1ccc(N2CCCC2=O)cc1 | inactive
24 | CCN(Cc1nc2cc(Cl)ccc2c(=O)[nH]1)C(=O)C1CC(=O)N(c2cccc3ccccc23)C1 (configuration not stated) | inactive
25 | COC(=O)c1cn(NC(=O)C2CCCCC2)c(=O)c2ccccc12 | inactive
26 | COc1ccc(NC(=S)NNC(=O)c2cccs2)cc1 | inactive
27 | COC(=O)c1ccccc1NC(=O)c1ccc(-c2ccc(Br)cc2)o1 | inactive
28 | CC1CC(C)CN(CC(=O)N2CCOCC2)C1 (configuration not stated) | inactive
29 | Cc1[nH]n(-c2cccc3ccccc23)c(=O)c1/C=N/c1sc2c(c1C#N)CCC2 | inactive
30 | CCCNC(=O)C1CCN(S(=O)(=O)c2ccc3[nH]c(=O)ccc3c2)CC1 | inactive
31 | COc1ccc(-c2noc(N3CCCC(C(=O)Nc4ccccc4F)C3)n2)cc1 (configuration not stated) | inactive
32 | COc1ccc(/C=C\c2onc(C)c2S(=O)(=O)N2CCC(C(=O)NCCC(C)C)CC2)cc1 | inactive
33 | CCOC(=O)C1(Cc2cccc(Cl)c2)CCCN(C(=O)CCSC)C1 (configuration not stated) | inactive
34 | COc1ccc(NC(=O)CSc2ccc([N+](=O)[O-])cc2)cc1S(=O)(=O)N1CCOCC1 | inactive
35 | COCC1CCN(C(=O)c2ccc3oc(Cc4ccccc4)nc3c2)C1 (configuration not stated) | inactive
36 | COc1cccc(NC(=O)CN2C(=O)CSc3ccc(S(=O)(=O)N4CCC(C)CC4)cc32)c1 | inactive
37 | Cc1ccc(NC(=O)COC(=O)C2C3CC4OC(=O)C2C4C3)cc1Cl (configuration not stated) | inactive
